Results with a measured potency or affinity are listed apart. The source made the active and inactive calls.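 The calls were made as follows: active = polarization signal falls with dose and the fitted half-maximal concentration is at or below ten times the sample's top valid dose; inconclusive = flat curve at 30 to 70% inhibition, or poor fit; inactive = signal rises, flat within 30%, or potency beyond limit.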
Molecular target: Golgi-associated PDZ and coiled-coil motif-containing protein (Homo sapiens) (UniProt Q9HD26)
Assay: potency against CAL PDZ-peptide interaction – biochemical, fluorescence polarization, Cerulean-tagged CAL PDZ, cherry-picks, dose response (AID 504773)
Details: CAL PDZ-peptide binding, 1 h; series mostly up to 50 µM

outcome, inactive:
O=C1OC2(CCCCC2)OC(=O)C1=CNc1nc2ccccc2s1, O=C(Nc1nccs1)c1ccc(F)c(S(=O)(=O)N2CCOCC2)c1, CCOc1c(Cl)cc(CNc2nnnn2C)cc1OC, COCCCNC(=O)c1cc(S(=O)(=O)N2CCOCC2)ccc1SCc1cccc(OC)c1OC, CN1CC(=O)N(CC(=O)Nc2ccc(Br)cc2F)C1=O, Cc1ccc(/C=N/NC(=O)NN(C)c2ncc(C(F)(F)F)cc2Cl)cc1, Cc1c(Cl)c(C(=O)N2CCCC2)nn1C, Nc1nc2ccccc2cc1S(=O)(=O)c1ccccc1, Oc1ccc(C=Nc2cccc3ccccc23)c(O)c1, Cc1cc(Cl)c(Cl)cc1S(=O)(=O)NCCCn1ccnc1, Cc1cccc(NC(=O)Cn2cnc3c(oc4ccccc43)c2=O)c1C, CCN(CC(=O)Nc1cc(Cl)cc(Cl)c1)CC(=O)NC1CCS(=O)(=O)C1 (stereo unspecified), O=C(NNS(=O)(=O)c1ccc(Cl)cc1)c1cccs1, O=C(NCc1cccs1)c1cccn2c(=O)c3sccc3nc12, COCCOC(=O)c1c(C)oc2ccc(OS(C)(=O)=O)cc12, COc1cc(NC(=O)c2cccs2)ccc1NC(=O)c1ccccc1Cl, O=C(Nc1ccccc1Cl)Nc1cccnc1Cl, Cc1c(C(=O)OCC(=O)NC(=O)NC2CCCCC2)cccc1[N+](=O)[O-], CC(C)OCCCNC(=O)C1CC(=O)N(CCc2ccc(F)cc2)C1 (stereo unspecified), O=C(c1ccccc1Cl)N(Cc1ccc(Cl)c(Cl)c1)N1C(=O)CCCC1=O, COc1ccc(N2CCN(C(=O)c3cccc4nc(C)oc34)CC2)cc1, CCCCOc1ccc(C(=O)N2CCNC(=O)C2CC(=O)OC(C)C)cc1 (stereo unspecified), COc1ccc(S(=O)(=O)N2CC(=O)Nc3ccccc32)cc1F, COc1cc(C(=O)ON=C2C(C)=CC(=O)C=C2C)cc(OC)c1OC, N#C/C(=C\c1c[nH]c2ccccc12)C(=O)NC1CC1, Cc1ccccc1S(=O)(=O)NC(=NCc1ccc(F)cc1)c1ccccc1, COc1ccc(-c2nc3ccccc3o2)cc1OC, CCC1C(=O)NCCN1C(=O)CCc1nnc(CCc2ccc(OC)cc2)o1 (stereo unspecified), Cc1ccccc1CN(C)C(C)C(=O)Nc1ccccc1F (stereo unspecified), CCCCNC(=S)NNc1c(Cl)cc(Cl)cc1Cl, O=C(OCc1ccc(Br)cc1)c1cccnc1, Cc1ccc(CNC2CCCCC2)s1, COc1cc([N+](=O)[O-])ccc1NC(=O)CN1CCN(C(=O)c2ccco2)CC1, CCCn1nnnc1NCc1cc(Br)ccc1OC, O=C(c1cc2cc([N+](=O)[O-])ccc2oc1=O)N1CCN(C2CCCCC2)CC1, Cc1cc(=O)n2c3ccccc3n(CC(O)CN3CCN(CCO)CC3)c2c1C#N (stereo unspecified)

— PubChem BioAssay AID504773 (Broad Institute, 2011)
